Assay results as given in paper PMC4552634, “A New Set of Chemical Starting Points with Plasmodium falciparum Transmission-Blocking Potential for Antimalarial Drug Discovery” (PLoS ONE, 2015).
About 3,200 (25%) of roughly 13,000 compounds showed an effect of 50% or more. This is one part of the list.

test system: P. falciparum stage V gametocytes; design: BacTiter-Glo ATP luminescence viability of purified stage V gametocytes in 384-well plates, per cent inhibition versus DMSO; conditions: 48 h, 5 µM; inhibitor

| Compound | % Inhibition [%] |
| --- | --- |
| Cc1cccc2[nH]c(-c3cccc(-c4cccc(NC(=O)CCc5cnc[nH]5)c4)c3)nc12 [TCMDC-132158] | -23.69 |
| COc1ccccc1Cn1ccnc1SCC(=O)Nc1cccc(C(F)(F)F)c1 [TCMDC-124737] | -18.32 |
| O=C(N[C@H]1CCN(CCc2ccc(O[C@H]3CCNC3)c(F)c2)C1)c1ccc(Cl)c(Cl)c1 [TCMDC-141067] | 56.15 |
| S=C(Nc1ccc(Cl)cc1)Nc1ccc(Nc2ccccc2)cc1 [TCMDC-123954] | -65.82 |
| CCn1cnc2c(Nc3cccc([N+](=O)[O-])c3)nc(N3CCC(N4CCCCC4)CC3)nc21 [TCMDC-124437] | 69.16 |
| COc1ccc(-c2nc(NC(=O)CSc3ccc([N+](=O)[O-])cc3)sc2C)cc1 [TCMDC-124323] | 91.56 |
| NC1CCCN(Cc2cccc(-c3ccc(-c4nc5ccccc5[nH]4)cc3)c2)C1 (stereo not drawn) [TCMDC-133848] | 22.08 |
| CN1CCCN(c2ccnc3cc4c(cc23)N(C(=O)c2ccc(Cl)cc2Cl)CC4)CC1 [TCMDC-140241] | 126.7 |
| COc1cc(N(Cc2ccc(F)cc2)C(=O)c2ccc(-c3ccccc3)cc2)ccc1OCCN1CCCC1 [TCMDC-140662] | 28.65 |
| CC(C)S(=O)(=O)N1CCN(Cc2ccc3c(c2)nc(NC(=O)c2ccsc2)n3C[C@H](O)c2ccccc2)CC1 [TCMDC-138569] | -9.312 |
| CC(C)(C)N1CCC(N(Cc2ccc(-c3ccc(C(F)(F)F)cc3)cc2)C(=O)Cn2c(CCc3cccc(F)c3F)cc(=O)c3ccccc32)CC1 [TCMDC-136007] | 109.9 |
| Cc1cccc2[nH]c(-c3ccc(-c4cccc(NCc5cn6cccnc6n5)c4)cc3)nc12 [TCMDC-136896] | -19.99 |
| O=C(NCc1ccccn1)C(c1cc2ccccc2o1)N1CCN(C(c2ccccc2)c2ccccc2)CC1 (stereo not drawn) [TCMDC-141024] | 9.637 |
| CS(=O)(=O)Cc1cccc(Nc2ncc(Cl)c(Nc3cccnc3C(N)=O)n2)c1 [TCMDC-134166] | -54.44 |
| COc1ccc(Nc2nc(N/N=C/c3ccc(O)cc3)nc(Nc3ccc([N+](=O)[O-])cc3)n2)cc1 [TCMDC-124127] | -40.32 |
| CC1CCCC(NC(=O)CCOc2ccccc2)C1 (stereo not drawn) [TCMDC-139363] | 13.69 |
| COc1cc2nc(N3CCC(CNC(=O)c4ccc(-c5ccc(C(=O)N(C)C)cc5)cc4)CC3)nc(N)c2cc1OC [TCMDC-138719] | 58.63 |
| O=C(NC1CCN(Cc2ccccc2O)C1)c1ccc(Cl)c(Cl)c1 (stereo not drawn) [TCMDC-141737] | 3.103 |
| CN(Cc1ccc(-c2ccc(C(F)(F)F)cc2)cc1)C(=O)Cn1c(CCc2cccc(F)c2F)nc(=O)c2ccc(N3CCN(CCN4CCCCC4)CC3)nc21 [TCMDC-136511] | 109.8 |
| CCN1CC=C(c2c[nH]c3ccccc23)CC1 [TCMDC-124447] | -15.41 |
| OC1(c2ccc(Br)cc2)CCN(C2CCN(Cc3ccccc3)CC2)CC1 [TCMDC-124137] | 40.29 |
| O=C(Nc1ccc(-c2cccc(-c3nc4ccc(C(F)(F)F)cc4[nH]3)c2)cc1)c1csnn1 [TCMDC-136903] | -25.31 |
| C#CC(C)(CO)N1CCCC1 (stereo not drawn) [TCMDC-131372] | -4.555 |

| Compound | % Inhibition [%] |
| --- | --- |
| CCc1ccc(NC(=O)c2cccc(CN3CCCN(Cc4ccc(OC)cc4)CC3)c2)cc1 [TCMDC-135990] | -23.52 |
| Cc1cc(C(=O)CN2C(=O)NC(C)(c3ccc4ccccc4c3)C2=O)c(C)n1Cc1ccco1 (stereo not drawn) [TCMDC-125044] | -21.37 |
| CCCCNCc1ccc(-c2nc(CN(C(=O)Nc3cc([N+](=O)[O-])ccc3F)C3Cc4ccccc4C3)cs2)cc1 [TCMDC-141640] | 54.3 |
| Cc1ccc(C(NC(=O)c2ccccc2)c2ccc3cccnc3c2O)cc1 (stereo not drawn) [TCMDC-125552] | 16.34 |
| CNS(=O)(=O)CCNCc1ccc(-c2ccc3ncnc(Nc4ccc(OCc5ccccc5)cc4)c3c2)o1 [TCMDC-138102] | -59.33 |
| CCc1ccc(NC(=O)c2ccc(CN3CCCN(CC4CCCCC4)CC3)cc2)cc1 [TCMDC-136437] | -21.72 |
| COc1ccc(S(=O)(=O)N(CC(=O)NN=C(C)c2cccs2)c2cc(C)cc(C)c2)cc1OC [TCMDC-125737] | 0.7472 |
| COc1cccc(NC(=O)Nc2cc(-c3ccc4[nH]ncc4c3)cc3c2CNC3=O)c1 [TCMDC-133475] | 14.15 |
| CCCCC(=O)Nc1cc(=O)[nH]c2nc(-c3ccc(Cl)cc3)nn12 [TCMDC-125002] | 1.203 |
| O=C(Nc1cccc([N+](=O)[O-])c1)Nc1ccc(Cl)c(C(F)(F)F)c1 [TCMDC-123511] | -89.27 |
| Cl.OCCNc1nc(Nc2cccc(O)c2)nc2ccccc12 [TCMDC-123747] | -37.65 |
| c1ccc(C2CCC(N3CCC(N4CCN(c5ccccc5)CC4)CC3)CC2)cc1 (stereo not drawn) [TCMDC-124572] | 20.28 |
| NC(=O)COc1c(C2CCN(CCN3CCC(CNC(=O)c4ccc(-c5ccc(C(F)(F)F)cc5)cc4)CC3)CC2)ccc2c1CCCC2 [TCMDC-134308] | 93.17 |
| Nc1ncc(-c2cn[nH]c2)cc1-c1nc2ccc(F)cc2[nH]1 [TCMDC-133559] | 26.39 |
| COc1ccc(Oc2ccccc2CNCC2CCN(CC3CCCCC3)CC2)cc1 [TCMDC-141413] | 81.97 |
| CCC(CC)CN1C(=O)C(c2ccccc2)(c2ccccc2)N=C1N [TCMDC-136491] | 13.18 |
| COc1ccc(CN2CCC(CNCC(c3ccccc3)c3ccccc3)CC2)cc1 [TCMDC-141342] | 89.13 |
| CC1(C)C2C=C(CN3CCC(NC(=O)Nc4ccc(Cl)c(Cl)c4)CC3)C1CC2 (stereo not drawn) [TCMDC-135871] | 38.53 |
| Cc1cc(N[C@@H](Cc2ccccc2)C(=O)NC2CCCC2)nc(NCCc2ccc(F)cc2)n1 [TCMDC-134784] | 110 |
| CCOC(=O)c1[nH]c(-c2cc(Cl)nc(Cl)c2)nc1NC(=S)NCc1ccc(NS(C)(=O)=O)cc1 [TCMDC-138899] | -31.28 |
| CC1(C)N=C(N)N=C(N)N1CCc1ccccc1 [TCMDC-125516] | 9.542 |
| O=C(O)C[C@H](NC(=O)[C@@H]1CCCN1C(=O)c1cccc(-c2ccc(Cl)c(Cl)c2)c1)C(=O)O [TCMDC-140511] | 4.214 |
